# PINK1 expr mod: A Quantitative High throughput Screen to Identify Chemical Modulators of PINK1 Expression. actives 0.2% (n = 410,000). Potency, µM (doses to about 76.6 µM), inactives show at the highest dose activation (PINK1 increase), most hits filed as activators. PINK1 immunofluorescence, high-content cytometry, 24 h; active = well fitted activation curve with a large enough effect; inconclusive = small, poorly fitted or top-dose-only effect; cell line not stated here; also: potency is read from the fitted curve at half-maximal effect; % of control where 0% means no effect; nearly all actives have a fitted effect of over 65% in size
#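 Measures PINK1 amount and localization on or inside mitochondria by immunofluorescence. Stable cells get compounds at 5 concentrations for 24 hours before fixation and staining; CCCP controls included.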
# ATXN2 expr inh: Primary qHTS for Inhibitors of ATXN expression; HEK-293 ATXN2-luciferase reporter, luminescence, 24 h; Potency, µM (titrated, usually from 57 µM), for inactives: at the top dose activity change, negative = inhibition, usual class: inhibitors; actives 0.72% (n = 360,000); also: potency is read from the fitted curve at half-maximal effect; % is scaled to controls: 0 for no effect and ±100 for the full control effect; nearly all actives have a fitted effect of over 55% in size
#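 qHTS (up to 57 uM final) was run with 24 h compound exposure of reporter cells at 37 °C. Each well was multiplexed: SteadyGlo luminescence measured ATXN2-luciferase expression after a fluorogenic Gly-Phe-AFC viability readout (25 uM final).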
# SW480 rereplic: A quantitative high throughput screen for small molecules that induce DNA re-replication in SW480 colon adenocarcinoma cells; actives 1.8% (n = 340,000); SW480 DNA re-replication, Hoechst DNA content imaging, 48 h; Potency, µM (highest dose often 46.1 µM), inactives show at the highest dose re-replication activation, hits mostly activators; also: potency is read from the fitted curve at half-maximal effect; % of control where 0% means no effect; nearly all actives have a fitted effect of over 55% in size
#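 Treated cells incubate 48 hr (37 C, 5% CO2), are stained 40 min with Hoechst, and nuclear fluorescence is enumerated; a rise in nuclei with high DNA signal marks re-replication.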
# IL-1B inflam inh: qHTS for Inhibitors of Inflammasome Signaling: IL-1-beta AlphaLISA Primary Screen; actives 4.7% (n = 360,000); THP-1 LPS/ATP IL-1B secretion, AlphaLISA, 16 h; hits give low values; activity change, % at 57.5 µM; AID 743279, 2014; in the data active = activity change below about -50%; inconclusive = mostly about -30% to -49%; also: % is scaled to controls: 0 for no effect and ±100 for the full control effect
#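 Secreted IL-1B measured by AlphaLISA bead assay after 16 h compound exposure of THP-1 cells; compounds (final up to 57.5 uM) added 1 h before LPS (250 ng/mL) and ATP (1.25 mM) stimulation; lower signal means less secretion.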
# MCF10A rerep: A quantitative high throughput screen for small molecules that induce DNA re-replication in MCF 10a normal breast cells | MCF 10A DNA re-replication, Hoechst nuclear intensity, 48 h | Potency, µM (highest dose often 46.1 µM), for inactives: top-dose activity, positive = re-replication, hits mostly activators | actives 2.9% (n = 350,000) | AID 624296, 2012; also: potency is read from the fitted curve at half-maximal effect; % of control where 0% means no effect; nearly all actives have a fitted effect of over 50% in size
# ATXN viability: Viability Counterscreen for Primary qHTS for Inhibitors of ATXN expression. Potency, µM (titrated, usually from 56.7 µM), most hits filed as cytotoxic. S2 cells (HEK-293 line with an ATXN2-luciferase reporter) viability, CellTiter-Fluor protease fluorescence, 24 h. AID 651635, 2014. actives 0.49% (n = 400,000); also: potency is read from the fitted curve at half-maximal effect; nearly all actives have a fitted effect of over 40% in size
# Active calls of the source: *; i = inactive; ? = inconclusive; . = not tested or not shown; [ ] = remark or other dose. In the library only some 7.1% were active in any assay of this set; here they are far more common. Unless noted, calls follow the shape of the dose curve; as a rule, active = well fitted curve in the direction sought with a large enough effect; inconclusive = small, poorly fitted or top-dose-only effect, or another doubt; inactive = no such curve, though single readings can be large; an effect the other way counts as inactive or inconclusive.
SMILES,PINK1 expr mod,ATXN2 expr inh,SW480 rereplic,IL-1B inflam inh,MCF10A rerep,ATXN viability
N#CC1(NC(=O)COc2ccccc2[N+](=O)[O-])CCCCC1,-2%,8%,-63%,57,-23%,i
COc1ccc(CC(N)c2csc(Nc3cc(NCc4ccco4)ncn3)n2)cc1 (centres undefined),5%,?,.,-51*,.,?
CC(C)c1nnc2n1N=C(c1ccc(Cl)cc1)CS2,3%,-41%,-58%,-26,0%,i
CC1(C)CC(=O)c2cc(C(=O)Nc3cccc4ccccc34)c(=O)[nH]c2C1,0%,.,.,.,.,.
COc1ccc(Nc2nc(N3CCCC3)c3ccccc3n2)cc1,-3%,28µM*,-1%,-101*,?,?
CC(C)C[C@@H](CN1CCC[C@@H]1CN1C(=S)NC[C@@H]1Cc1ccc(O)cc1)N1C[C@H](Cc2ccc(O)cc2)N(CC2CCCCCC2)C1=S,0%,?,.,-82*,.,?
O=C(/C=C/c1ccc(O)cc1)c1ccc(NC2=C(N3CCCCC3)C(=O)c3ccccc3C2=O)cc1,-3%,?,?,?,6.5µM*,?
COC(=O)C1CCCCN1Cc1ccc2c(c1)CN(C(=O)c1cc(C)nc3cc(F)ccc13)CCO2 (centres undefined),-1%,.,.,.,.,?
Oc1ccc(CN2CCN(c3ccccc3)CC2)c2cccnc12,?,?,?,112,?,i
N#Cc1c(NCCN)nc(-c2ccccc2)c2c1CCCC2,-4%,-12%,?,-55*,?,?
COc1ccccc1C1C2=C(CC(C)(C)CC2=O)N(CC(=O)O)C2=C1C(=O)CC(C)(C)C2,1%,12%,-33%,0,21µM*,.
S=C(NCCCN1CCOCC1)NCCCN1CCOCC1,1%,-7%,3%,0,-3%,i
COc1ccc(Nc2c3c(nc4ccccc24)CCCC3)cc1OC,0%,?,-1%,-18,2%,i
Cc1ccc(CN2CC(C(=O)N3CCN(c4ccccc4Cl)CC3)CC2=O)cc1 (centres undefined),3%,-28%,-12%,-58*,10%,?
O=C(CSc1oc(-c2ccccc2)nc1S(=O)(=O)c1ccc(Cl)cc1)NC1CCCCC1,-1%,-9%,.,.,.,i
COc1ccc2nc(SCc3ncc(C)c(OC)c3C)[nH]c2c1,.,5%,.,.,.,i
CN(C)CC1CCC/C(=C\c2ccc(OC(=O)c3ccc(Cl)cc3)cc2)C1=O (centres undefined),-7%,-26%,?,-100*,?,24µM*
Cc1cc(/C=c2/sc3nc4ccccc4n3c2=O)c(C)n1-c1ccccn1,?,-84%,8%,-58*,?,i
O=C(Nc1ncccn1)c1ccc([N+](=O)[O-])cc1[N+](=O)[O-],-1%,.,-15%,0,-1%,i
CC(NC(=O)Nc1cc(Cl)ccc1Cl)c1c(-n2cccc2)sc2c1CCCC2 (centres undefined),3%,-10%,.,.,.,i
Cc1ccc2c(c1)nnn2C1CCN(S(=O)(=O)c2ccc(C(=O)N(C)C3CCCCC3)cc2)CC1,-5%,-21%,8%,-73*,21%,i
Cn1cc(C2=C(c3cn(CCCSC(=N)N)c4ccccc34)C(=O)NC2=O)c2ccccc21,0%,.,.,.,.,.
Cc1ccc(NC(=O)NCc2nc3ccccc3n2C)cc1,-1%,?,21µM*,19,?,i
Cc1ccc(N2CCN(c3ncnc4onc(-c5ccc(F)cc5)c34)CC2)c(C)c1,6%,8%,.,.,.,i
COc1cc2c(cc1OC)C(COc1ccc3c(C)cc(=O)oc3c1)N(C(=O)c1ccccc1F)CC2 (centres undefined),0%,3%,.,.,.,i
SMILES,PINK1 expr mod,ATXN2 expr inh,SW480 rereplic,IL-1B inflam inh,MCF10A rerep,ATXN viability
CCOC(=O)c1sc(NC(=O)CSc2ccccn2)c(C#N)c1C,15%[38.3 µM],?,15%,22,21µM*,?
COc1ccc(-c2ccc(SCC(=O)Nc3cccc(C(C)=O)c3)nn2)cc1OC,0%,47%,0%,-86*,3%,i
COC(=O)c1ccc(/C=N/NC(=O)CC(=O)NC(C)C)cc1,.,6%,0%,22,?,i
Cc1cccc(-c2noc(CCC(=O)NCc3ccco3)n2)c1,25%[38.3 µM],1%,-11%,2,-7%,i
COc1ccc2c(c1)CCc1cnc(-n3ncc(C(=O)NCC(C)(C)CN(C)C)c3C)nc1-2,-1%,.,.,.,.,i
COc1ccccc1/C=C/C=N/NC(=O)CCn1cnc2ccccc21,8%,-21%,21µM*,-7,?,i
CN(C)c1ccc(C=C2SC(=S)NC2=O)cc1,3%,44%,0%,13,13%,i
Cc1ccc(C(C)(C)C)c(OCCOCCN2CCCC2)c1,8%,-17%,0%,-8,?,?
CC1CCCC(NC(=O)CN2C(=O)NC(C)(c3cc(F)ccc3F)C2=O)C1C (centres undefined),-4%,2%,-5%,-11,2%,i
CCCCC/C=C/C1=CC(=O)C[C@H](c2ccc3c(c2)OCO3)C1,18%,-11%,-2%,7,11%,i
OCCCNc1ncnc2scc(-c3ccc(Cl)cc3)c12,-2%,27%,-7%,-20,2%,i
CN(Cc1nc(Cc2ccccc2F)no1)Cc1cccc2ncccc12,2%,-13%[11.3 µM],?,-108*,4%,i
CC(=O)c1ccc(-c2cnc3c(NC=O)cc(-c4ccc(C(=O)NC5CC5)cc4)cn23)cc1,9%,?,.,-64*,.,?
O=C(c1cn[nH]c1)N1CCc2c([nH]c3ccccc23)C1c1c(F)cccc1Cl (centres undefined),8%,-19%,-58%,-53*,?,i

# Assay outcomes as filed in PubChem.
